# Assay results reported in the supplement of paper PMC8728848.
# The sample as a whole holds a higher share of the strongest signals than the screen did.
# How the values were obtained:
# Test in all cases: glycan array binding signal (z-score within array); higher = stronger binding
# Conditions in all cases: glycan notation: IUPAC condensed, linker removed
# [1] = target: Fuc(a1-2)Gal(b1-3)GlcNAc(b1-3)GalNAc
# In short: (§1)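 The binding signal is a Z-score computed within each array and averaged over linkers. Arrays of the same protein sequence at different concentrations or buffers were also averaged together. Data originate from 3228 arrays in the Consortium for Functional Glycomics database, kept only where the protein sequence was available.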
# Fuc(a1-2)Gal(b1-4)Glc = target: Fuc(a1-2)Gal(b1-4)Glc
# In short: as §1
# [2] = target: Fuc(a1-2)Gal(b1-4)GlcNAc(b1-2)Man(a1-3)[Fuc(a1-2)Gal(b1-4)GlcNAc(b1-2)Man(a1-6)]Man(b1-4)GlcNAc(b1-4)GlcNAc
# In short: as §1
# [3] = target: Fuc(a1-2)[Gal(a1-3)]Gal(b1-3)GalNAc
# In short: as §1
# [4] = target: Fuc(a1-2)[Gal(a1-3)]Gal(b1-3)GlcNAc(b1-2)Man(a1-3)[Fuc(a1-2)[Gal(a1-3)]Gal(b1-3)GlcNAc(b1-2)Man(a1-6)]Man(b1-4)GlcNAc(b1-4)GlcNAc
# In short: as §1
# [5] = target: Fuc(a1-2)[GalNAc(a1-3)]Gal(b1-3)GlcNAc(b1-2)Man(a1-3)[Fuc(a1-2)[GalNAc(a1-3)]Gal(b1-3)GlcNAc(b1-2)Man(a1-6)]Man(b1-4)GlcNAc(b1-4)[Fuc(a1-6)]GlcNAc
# In short: as §1
# [6] = target: Fuc(a1-2)[GalNAc(a1-3)]Gal(b1-3)GlcNAc(b1-6)GalNAc
# In short: as §1
# [7] = target: Fuc(a1-2)[GalNAc(a1-3)]Gal(b1-4)GlcNAc(b1-6)GalNAc
# In short: as §1
# [8] = target: Fuc(a1-2)[GalNAc(a1-3)]Gal(b1-4)[Fuc(a1-3)]GlcNAc
# In short: as §1
# [9] = target: Fuc(a1-2)[GalNAc(a1-3)]Gal(b1-4)[Fuc(a1-3)]GlcNAc(b1-3)GalNAc
# In short: as §1
# [10] = target: Fuc(a1-3)[Gal(b1-4)]GlcNAc(b1-3)GalNAc
# In short: as §1
# [11] = target: Fuc(a1-3)[Gal3S(b1-4)]Glc
# In short: as §1
# [12] = target: Fuc(a1-3)[Gal3S(b1-4)]GlcNAc6S
# In short: as §1
# Fuc(a1-4)GlcNAc = target: Fuc(a1-4)GlcNAc
# In short: as §1
# [13] = target: Gal(a1-3)Gal(b1-3)GlcNAc(b1-6)GalNAc
# In short: as §1
# [14] = target: Gal(a1-3)[Gal(a1-4)]Gal(b1-4)GlcNAc
# In short: as §1
# [15] = target: Gal(a1-4)Gal(b1-4)GlcNAc(b1-2)Man(a1-3)[Gal(a1-4)Gal(b1-4)GlcNAc(b1-2)Man(a1-6)]Man(b1-4)GlcNAc(b1-4)GlcNAc
# In short: as §1
# Gal(b1-2)Gal = target: Gal(b1-2)Gal
# In short: as §1
# [16] = target: Gal(b1-3)GalNAc(b1-3)Gal(a1-4)Gal(b1-4)Glc
# In short: as §1
# [17] = target: Gal(b1-3)GlcNAc(b1-2)[Gal(b1-3)GlcNAc(b1-6)]Man(a1-6)[Gal(b1-3)GlcNAc(b1-2)Man(a1-3)]Man(b1-4)GlcNAc(b1-4)GlcNAc
# In short: as §1
# [18] = target: Gal(b1-3)GlcNAc(b1-3)Gal(b1-4)GlcNAc(b1-3)Gal(b1-4)GlcNAc(b1-2)[Gal(b1-3)GlcNAc(b1-3)Gal(b1-4)GlcNAc(b1-3)Gal(b1-4)GlcNAc(b1-6)]Man(a1-6)[Gal(b1-3)GlcNAc(b1-3)Gal(b1-4)GlcNAc(b1-3)Gal(b1-4)GlcNAc(b1-2)Man(a1-3)]Man(b1-4)GlcNAc(b1-4)[Fuc(a1-6)]GlcNAc
# In short: as §1
# [19] = target: Gal(b1-3)GlcNAc(b1-6)GalNAc
# In short: as §1
# [20] = target: Gal(b1-4)GlcNAc(b1-2)Man(a1-3)[Gal(b1-4)GlcNAc(b1-2)Man(a1-6)]Man(b1-4)GlcNAc(b1-4)GlcNAc
# In short: as §1
# [21] = target: Gal(b1-4)GlcNAc(b1-2)Man(a1-6)[Man(a1-3)]Man(b1-4)GlcNAc(b1-4)GlcNAc
# In short: as §1
# [22] = target: Gal(b1-4)GlcNAc(b1-2)[Gal(b1-4)GlcNAc(b1-6)]Man(a1-6)[Gal(b1-4)GlcNAc(b1-2)Man(a1-3)]Man(b1-4)GlcNAc(b1-4)[Fuc(a1-6)]GlcNAc
# In short: as §1
# [23] = target: Gal(b1-4)GlcNAc(b1-3)Gal(b1-4)GlcNAc(b1-2)Man(a1-3)[Gal(b1-4)GlcNAc(b1-3)Gal(b1-4)GlcNAc(b1-2)Man(a1-6)]Man(b1-4)GlcNAc(b1-4)GlcNAc
# In short: as §1
# [24] = target: Gal(b1-4)GlcNAc(b1-3)Gal(b1-4)GlcNAc(b1-3)Gal(b1-4)GlcNAc(b1-3)Gal(b1-4)GlcNAc(b1-3)Gal(b1-4)GlcNAc(b1-3)Gal(b1-4)GlcNAc(b1-2)Man(a1-3)[Gal(b1-4)GlcNAc(b1-3)Gal(b1-4)GlcNAc(b1-3)Gal(b1-4)GlcNAc(b1-3)Gal(b1-4)GlcNAc(b1-3)Gal(b1-4)GlcNAc(b1-3)Gal(b1-4)GlcNAc(b1-2)Man(a1-6)]Man(b1-4)GlcNAc(b1-4)GlcNAc
# In short: as §1
# [25] = target: Gal(b1-4)GlcNAc(b1-3)GalNAc
# In short: as §1
# [26] = target: Gal3S(b1-4)[Fuc(a1-3)]Glc6S
# In short: as §1
# GalNAc(b1-3)GlcNAc = target: GalNAc(b1-3)GlcNAc
# In short: as §1
# GalNAc(b1-4)Gal(b1-4)Glc = target: GalNAc(b1-4)Gal(b1-4)Glc
# In short: as §1
# [27] = target: GlcA3S(b1-3)Gal(b1-4)GlcNAc(b1-3)Gal(b1-4)Glc
# In short: as §1
# [28] = target: GlcNAc(a1-4)Gal(b1-4)GlcNAc(b1-3)Gal(b1-4)GlcNAc
# In short: as §1
# [29] = target: GlcNAc(b1-2)Man(a1-3)[GlcNAc(b1-4)][GlcNAc(b1-2)Man(a1-6)]Man(b1-4)GlcNAc(b1-4)GlcNAc
# In short: as §1
# GlcNAc(b1-3)Fuc = target: GlcNAc(b1-3)Fuc
# In short: as §1
# [30] = target: GlcNAc(b1-3)Gal(b1-4)GlcNAc(b1-2)Man(a1-3)[GlcNAc(b1-3)Gal(b1-4)GlcNAc(b1-2)Man(a1-6)]Man(b1-4)GlcNAc(b1-4)GlcNAc
# In short: as §1
# [31] = target: GlcNAc(b1-3)Gal(b1-4)GlcNAc(b1-2)[GlcNAc(b1-3)Gal(b1-4)GlcNAc(b1-6)]Man(a1-6)[GlcNAc(b1-3)Gal(b1-4)GlcNAc(b1-2)Man(a1-3)]Man(b1-4)GlcNAc(b1-4)GlcNAc
# In short: as §1
# [32] = target: GlcNAc(b1-3)Gal(b1-4)GlcNAc(b1-3)Gal(b1-4)GlcNAc(b1-3)Gal(b1-4)GlcNAc(b1-3)Gal(b1-4)GlcNAc(b1-2)[GlcNAc(b1-3)Gal(b1-4)GlcNAc(b1-3)Gal(b1-4)GlcNAc(b1-3)Gal(b1-4)GlcNAc(b1-3)Gal(b1-4)GlcNAc(b1-6)]Man(a1-6)[GlcNAc(b1-3)Gal(b1-4)GlcNAc(b1-3)Gal(b1-4)GlcNAc(b1-3)Gal(b1-4)GlcNAc(b1-3)Gal(b1-4)GlcNAc(b1-2)Man(a1-3)]Man(b1-4)GlcNAc(b1-4)[Fuc(a1-6)]GlcNAc
# In short: as §1
# [33] = target: GlcNAc6S(b1-3)Gal(b1-4)GlcNAc
# In short: as §1
# [34] = target: Man(a1-2)Man(a1-3)[Man(a1-2)Man(a1-6)]Man(a1-6)[Man(a1-2)Man(a1-2)Man(a1-3)]Man
# In short: as §1
# MurNAc(b1-4)GlcNAc = target: MurNAc(b1-4)GlcNAc
# In short: as §1
# [35] = target: Neu5Ac(a2-3)Gal(b1-3)GalNAc(b1-4)[Neu5Ac(a2-8)Neu5Ac(a2-3)]Gal(b1-4)Glc
# In short: as §1
# [36] = target: Neu5Ac(a2-3)Gal(b1-3)GlcNAc
# In short: as §1
# [37] = target: Neu5Ac(a2-3)Gal(b1-3)[Neu5Ac(a2-6)]GlcNAc(b1-3)[Fuc(a1-3)[Gal(b1-4)]GlcNAc(b1-6)]Gal(b1-4)Glc
# In short: as §1
# [38] = target: Neu5Ac(a2-3)Gal(b1-4)GlcNAc(b1-2)[Neu5Ac(a2-3)Gal(b1-4)GlcNAc(b1-6)]Man(a1-6)[Neu5Ac(a2-3)Gal(b1-4)GlcNAc(b1-2)Man(a1-3)]Man(b1-4)GlcNAc(b1-4)GlcNAc
# In short: as §1
# [39] = target: Neu5Ac(a2-3)Gal(b1-4)GlcNAc(b1-6)[Neu5Ac(a2-3)Gal(b1-3)]GalNAc
# In short: as §1
# [40] = target: Neu5Ac(a2-3)Gal(b1-4)[Fuc(a1-3)]GlcNAc(b1-3)GalNAc
# In short: as §1
# [41] = target: Neu5Ac(a2-6)Gal(b1-4)GlcNAc(b1-2)Man(a1-6)[Man(a1-3)]Man(b1-4)GlcNAc(b1-4)GlcNAc
# In short: as §1
# [42] = target: Neu5Ac(a2-8)Neu5Ac(a2-3)[Gal(b1-3)GalNAc(b1-4)]Gal(b1-4)Glc
# In short: as §1
binder,measurement,setting,value
RobpsCRA (Robinia pseudoacacia) (protein) IKGGYWYSGSGLAVSDINPSHFTHLFCAFADLDPNTNKLTISSSNAAAFSTFTQTVRAKNPSVKTLLSIGGGGGRALAAVFANMASQASRRKSFIDSSIQLARRNNFHGLDLDWEYPSSDIDKTNFASLIREWRAAVATESSTSGTPALLLSAAVGGSDQITPLKYYPGEAIANNLDWVNVMTYDLYTSDSYPTLTQPPAPLFYPRGIFSADEGITKWIQSGVPESKLALGLPFYGFKWRLSDPNNHGLFAPATQGLGAVKYKDIVNTGGQVEFDSTYVTNYCFKGTDWYGYDDTQSISAKVAYAKQRGLFGYFAWHIEQDSNWALS,glycan array binding signal (z-score),[1],-0.523
same,glycan array binding signal (z-score),Fuc(a1-2)Gal(b1-4)Glc,0.123
same,glycan array binding signal (z-score),[2],-0.573
same,glycan array binding signal (z-score),[3],-0.447
same,glycan array binding signal (z-score),[4],-0.684
same,glycan array binding signal (z-score),[5],-0.163
same,glycan array binding signal (z-score),[6],-0.584
same,glycan array binding signal (z-score),[7],-0.132
same,glycan array binding signal (z-score),[8],-0.375
same,glycan array binding signal (z-score),[9],16.3
same,glycan array binding signal (z-score),[10],0.084
same,glycan array binding signal (z-score),[11],-0.504
same,glycan array binding signal (z-score),[12],0.763
same,glycan array binding signal (z-score),Fuc(a1-4)GlcNAc,-0.31
same,glycan array binding signal (z-score),[13],-0.356
same,glycan array binding signal (z-score),[14],1.85
same,glycan array binding signal (z-score),[15],0.418
same,glycan array binding signal (z-score),Gal(b1-2)Gal,-0.839
same,glycan array binding signal (z-score),[16],0.121
same,glycan array binding signal (z-score),[17],-0.739
same,glycan array binding signal (z-score),[18],0.989
same,glycan array binding signal (z-score),[19],-0.441
same,glycan array binding signal (z-score),[20],-0.393
same,glycan array binding signal (z-score),[21],0.031
same,glycan array binding signal (z-score),[22],1.6
same,glycan array binding signal (z-score),[23],1.01
same,glycan array binding signal (z-score),[24],2.18
same,glycan array binding signal (z-score),[25],0.32
same,glycan array binding signal (z-score),[26],1.65
same,glycan array binding signal (z-score),GalNAc(b1-3)GlcNAc,0.418
same,glycan array binding signal (z-score),GalNAc(b1-4)Gal(b1-4)Glc,0.371
same,glycan array binding signal (z-score),[27],2.45
same,glycan array binding signal (z-score),[28],1.54
same,glycan array binding signal (z-score),[29],-0.359
same,glycan array binding signal (z-score),GlcNAc(b1-3)Fuc,-0.426
same,glycan array binding signal (z-score),[30],-0.142
same,glycan array binding signal (z-score),[31],1.5
same,glycan array binding signal (z-score),[32],1.28
same,glycan array binding signal (z-score),[33],-0.663
same,glycan array binding signal (z-score),[34],0.574
same,glycan array binding signal (z-score),MurNAc(b1-4)GlcNAc,-0.389
same,glycan array binding signal (z-score),[35],-0.829
same,glycan array binding signal (z-score),[36],0.156
same,glycan array binding signal (z-score),[37],-0.376
same,glycan array binding signal (z-score),[38],-0.526
same,glycan array binding signal (z-score),[39],-0.478
same,glycan array binding signal (z-score),[40],1.49
same,glycan array binding signal (z-score),[41],1.67
same,glycan array binding signal (z-score),[42],0.946
